In publication PMC13541613, “GHT-SELEX demonstrates unexpectedly high intrinsic sequence specificity and complex DNA binding of many human transcription factors”:

Tests used:
Experiment in all cases: HT-SELEX; 20 mM HEPES pH 7, 140 mM KCl, 5 mM NaCl, 1 mM K2HPO4, 2 mM MgSO4, 100 uM EGTA, ZnSO4, 0.1% Tween20; room temperature, 1 h; high values mean tight binding
Conditions in all cases: protein: ivt; tags: eGFP (N-terminal); dsDNA, one strand shown
ZNF721 full-length = ZNF721 full-length (Homo sapiens, UniProt Q8TF20-2 1-923)
In short: (§1)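 In HEPES/KCl low-stringency buffer with Tween20, a bead-immobilised tagged transcription factor (full-length or DNA-binding-domain fragment, from HEK293 lysate or cell-free extract) was incubated with a randomized 40-base DNA library for 1 h at room temperature. DNA retained after washing was heat-eluted, amplified by PCR over successive cycles and Illumina-sequenced, giving ~3 million 60 bp reads per sample. The reported binding signal, a relative k-mer count in those selected reads, rises with tighter binding.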

ZNF721 DBD1 = ZNF721 DBD1 (Homo sapiens, UniProt Q8TF20-2 29-461)
In short: as §1

ZNF721 DBD2 = ZNF721 DBD2 (Homo sapiens, UniProt Q8TF20-2 395-923)
In short: as §1

Chain of ZNF721 DBD1 (Q8TF20 17-449): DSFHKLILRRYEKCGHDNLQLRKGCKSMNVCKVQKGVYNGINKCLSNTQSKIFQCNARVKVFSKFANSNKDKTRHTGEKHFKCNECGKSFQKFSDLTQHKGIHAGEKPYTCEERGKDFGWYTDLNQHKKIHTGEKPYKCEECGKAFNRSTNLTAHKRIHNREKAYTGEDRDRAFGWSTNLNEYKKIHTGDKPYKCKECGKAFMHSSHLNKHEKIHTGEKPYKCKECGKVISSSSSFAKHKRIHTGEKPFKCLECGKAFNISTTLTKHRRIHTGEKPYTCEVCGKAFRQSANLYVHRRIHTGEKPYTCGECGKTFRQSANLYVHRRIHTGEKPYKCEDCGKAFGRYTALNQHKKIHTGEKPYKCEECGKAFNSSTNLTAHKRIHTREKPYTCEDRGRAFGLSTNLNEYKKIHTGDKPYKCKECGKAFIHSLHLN
Chain of ZNF721 DBD2 (Q8TF20 383-911): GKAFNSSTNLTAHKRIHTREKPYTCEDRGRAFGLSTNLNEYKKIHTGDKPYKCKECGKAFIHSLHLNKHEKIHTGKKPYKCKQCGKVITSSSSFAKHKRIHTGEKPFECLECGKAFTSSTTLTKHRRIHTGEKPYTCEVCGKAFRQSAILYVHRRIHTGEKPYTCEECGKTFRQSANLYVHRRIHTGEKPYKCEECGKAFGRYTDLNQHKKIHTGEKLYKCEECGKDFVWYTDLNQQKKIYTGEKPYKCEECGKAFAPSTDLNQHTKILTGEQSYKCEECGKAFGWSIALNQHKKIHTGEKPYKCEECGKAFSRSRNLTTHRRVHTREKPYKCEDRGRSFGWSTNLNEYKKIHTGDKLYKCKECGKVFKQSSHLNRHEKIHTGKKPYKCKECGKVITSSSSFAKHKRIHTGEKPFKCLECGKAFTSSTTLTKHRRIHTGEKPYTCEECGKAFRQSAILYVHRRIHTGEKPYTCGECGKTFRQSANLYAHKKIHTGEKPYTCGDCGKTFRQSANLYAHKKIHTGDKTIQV
Chain of ZNF721 full-length (Q8TF20 other isoform, or with tags, fused parts or gaps): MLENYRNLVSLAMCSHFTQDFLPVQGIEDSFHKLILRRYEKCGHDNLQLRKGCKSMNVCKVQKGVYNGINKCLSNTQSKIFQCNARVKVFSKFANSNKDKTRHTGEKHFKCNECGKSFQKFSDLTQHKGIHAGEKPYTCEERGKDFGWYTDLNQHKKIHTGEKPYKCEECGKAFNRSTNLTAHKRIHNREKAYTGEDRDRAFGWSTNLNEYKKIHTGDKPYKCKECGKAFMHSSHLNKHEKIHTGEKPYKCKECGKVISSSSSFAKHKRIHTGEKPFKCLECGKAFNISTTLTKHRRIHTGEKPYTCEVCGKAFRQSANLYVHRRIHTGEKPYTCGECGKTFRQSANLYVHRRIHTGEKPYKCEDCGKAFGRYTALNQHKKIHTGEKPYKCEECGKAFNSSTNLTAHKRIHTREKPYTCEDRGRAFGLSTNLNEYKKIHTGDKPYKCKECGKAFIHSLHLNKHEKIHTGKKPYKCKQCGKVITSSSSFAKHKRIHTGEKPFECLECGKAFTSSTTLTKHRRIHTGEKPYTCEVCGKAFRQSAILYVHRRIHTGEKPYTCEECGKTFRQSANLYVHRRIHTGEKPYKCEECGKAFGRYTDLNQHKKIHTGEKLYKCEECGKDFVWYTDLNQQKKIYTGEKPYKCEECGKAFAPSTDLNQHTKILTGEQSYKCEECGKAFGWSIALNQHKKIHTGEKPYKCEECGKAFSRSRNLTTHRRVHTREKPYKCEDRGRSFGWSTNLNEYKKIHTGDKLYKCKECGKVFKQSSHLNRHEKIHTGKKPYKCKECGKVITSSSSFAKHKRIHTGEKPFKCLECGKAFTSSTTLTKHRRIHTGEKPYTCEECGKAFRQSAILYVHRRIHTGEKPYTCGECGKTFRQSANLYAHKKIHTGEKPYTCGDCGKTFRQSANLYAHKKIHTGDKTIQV

Sequence	binding signal (ZNF721 full-length) [relative 10-mer count]	binding signal (ZNF721 DBD1) [relative 10-mer count]	binding signal (ZNF721 DBD2) [relative 10-mer count]
AAGCTATACC	0.227	0.155	–
CTCCGCCCCC	0.11	0.00537	–
GCTTCATACC	0.229	0.354	–
AACCCCCACC	0.108	0.00495	–
AGCTTCTTTC	0.151	0.125	–
CTTCATACCC	0.221	0.363	–
CCAACCCCAC	0.128	0.00482	0.00288
GCCCCACCCA	0.13	0.00404	0.00515
CACCTCCCCA	0.115	0.00505	0.00348
CAACAAAACA	0.111	0.00174	0.116
ATAGCTTCAT	0.118	0.158	0.00288
ACCCCCCAAC	0.103	0.00321	0.00407
CCGCCACCAC	0.106	0.00417	0.0036
GCGTACCCTA	0.111	0.0263	0.0775
CCCCCCACAC	0.17	0.00656	0.00671
CACCCCCTCC	0.159	0.00899	0.00719
CCACCCCACC	0.411	0.0178	0.00731
CCCACCCTCA	0.114	0.00573	0.00971
CAAAAAAAAA	0.226	0.0215	0.0886
CACCACCCGC	0.111	0.00454	0.00527
CCACCCACCG	0.143	0.00615	0.00731
CCCTCCCCCG	0.145	0.00555	0.00467

Sequence	binding signal (ZNF721 full-length) [relative 10-mer count]	binding signal (ZNF721 DBD1) [relative 10-mer count]	binding signal (ZNF721 DBD2) [relative 10-mer count]
AGGGTTTCCA	0.106	0.00128	0.201
CCACCCCGAC	0.136	0.00404	0.0024
CCCCCTCCCG	0.114	0.00573	0.00336
CCAACCACCC	0.175	0.00624	0.00312
CACCCCGACC	0.113	0.00335	0.00216
GGGTGGGGGA	0.208	0.00885	0.00443
CCACCCACCA	0.237	0.00977	0.00791
CCCACACCAC	0.137	0.00541	0.00503
CCAACCCACC	0.171	0.00642	0.00395
CTCCCCCACC	0.191	0.0104	0.00348
ATGTGTATGA	0.12	0.124	0.0018
CCGACCCCCC	0.153	0.00541	0.00108
AAAAAAGCTA	0.489	0.222	0.00276
AGGTGGGTGG	0.149	0.00642	0.00443
CACGCCACCC	0.103	0.00344	0.00587
CCATCCCCAC	0.116	0.00537	0.00372
ACCCCACCCT	0.104	0.005	0.00372
CCCCCCATCC	0.15	0.00509	0.00419
AAACAGCGTA	0.378	0.00115	0.468
CACTTCATAC	0.747	1	0.00144
CCCACTCCCC	0.155	0.00656	0.00372
AAAGCTATCC	0.165	0.0786	0.00156

Sequence	binding signal (ZNF721 full-length) [relative 10-mer count]	binding signal (ZNF721 DBD1) [relative 10-mer count]	binding signal (ZNF721 DBD2) [relative 10-mer count]
ACCACCCGCC	0.125	0.00445	0.00312
CGGAAAAAAG	0.109	0.023	0.0288
CCGACCCACC	0.115	0.00367	0.00467
CCCCTACCCC	0.199	0.00954	0.00384
ATCCCCACCC	0.114	0.00459	0.00515
AAGCAGCATG	0.115	0.0017	0.137
CCCCTCCTCC	0.154	0.00794	0.00515
CCCACCCCAC	0.354	0.0155	0.00863
CCTCCCCTCC	0.155	0.00812	0.0132
CAAAAAAAAG	0.269	0.0321	0.108
CCCAACCCCA	0.132	0.00459	0.00372
CCCCTCCCCC	0.337	0.0145	0.00443
CCCCGCCACC	0.266	0.0105	0.00336
GCCCCAACCC	0.105	0.00376	0.00168
CCCCCCCCCA	0.16	0.00477	0.00312
AGAAAAAAAG	0.118	0.0217	0.035
CCGCCACCCA	0.107	0.00523	0.00276
CAACCACCCC	0.13	0.00486	0.00252
CACCACCGCC	0.103	0.00454	0.00324
ACCTCCCCAC	0.108	0.00422	0.0036
AAAAAAAACA	0.37	0.00592	0.252
ACCCCACCAC	0.199	0.00738	0.00407

Sequence	binding signal (ZNF721 full-length) [relative 10-mer count]	binding signal (ZNF721 DBD1) [relative 10-mer count]	binding signal (ZNF721 DBD2) [relative 10-mer count]
GCCCCTCCCC	0.144	0.00596	0.00551
CCAACCCCCA	0.13	0.00486	0.00168
CACCAACCCC	0.123	0.00404	0.00407
AGCGTCTCCA	0.271	0.0472	0.388
CCACCACCGC	0.11	0.00482	0.00503
CCACCGCCCC	0.256	0.0117	0.00455
CCCTCCCTCC	0.178	0.0107	0.0211
AAAGCAGCAT	0.31	0.00202	0.366
CCCGCCCCCG	0.13	0.00482	0.00144
AAAAAAGCGC	0.115	0.0212	0.015
ACCACCCCCA	0.142	0.00505	0.00204
CCACCCCCAC	0.326	0.0121	0.00515
CCCACCCCAG	0.114	0.00321	0.00156
CCCCCAACCA	0.118	0.00477	0.00503
CCCCTCTCCC	0.107	0.00454	0.00204
CACCCCGCCA	0.108	0.00404	0.00455
GCCCCCCCAC	0.112	0.0055	0.00803
GCCCCCACCC	0.19	0.0083	0.00407
CAAAACAGCA	0.21	0.00119	0.205
GCCCCCCGCC	0.123	0.00477	0.003
